# Assay results taken from PubChem BioAssay AID2417 (National Center for Advancing Translational Sciences (NCATS), 2010).
# Out of some 140,000 compounds screened, about 4,300 (3.1%) were called active. Another 21% or so got no clear call; they are omitted. This excerpt belongs to a sample that is enriched for actives. Values without a mark were called inactive.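 Rule for the calls: active = readout at or below -70, meaning at least 70% loss of cells showing the perinucleolar compartment, a nuclear body marking cancer cells; inconclusive = readout between -30 and a set limit; inactive = the rest.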
# Assay: High Content Assay for Compounds that inhibit the Assembly of the Perinucleolar Compartment;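 note: plate controls were DMSO wells for no effect and camptothecin positive control wells for full effect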
# Conditions: PC3M PTB-GFP, PNC prevalence imaging, 16 h; at 10 µM; active compounds read low
# Method in brief: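 PC3M cells stably expressing PTB-GFP, 750–1000 cells/well, treated 16 h at 37 °C with compound (23 nl of library stock), in duplicate. After paraformaldehyde fixation and Hoechst stain, imaged at 20x; PNC prevalence scored by image analysis.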
row,Compound,"activity change (PNC), negative = inhibition"
1,Cc1ccc(NC(=O)Cn2cccc2C2=NC(c3ccccc3)CO2)c(C)c1 (stereo not given),17.1%
2,COc1ccccc1N1CCN(CC(=O)NC(=O)NCc2ccco2)CC1,-19.8%
3,O=C(NC1CC1)c1cccc(Br)c1,8.13%
4,N#CCCN1CCN(S(=O)(=O)c2ccc(S(=O)(=O)NC3CC3)cc2)CC1,-11.6%
5,COc1ccc(NC(=O)CN2CCN(S(=O)(=O)c3ccc(F)cc3)CC2)cc1Cl,-123% (active)
6,CCCCN(Cc1ccccc1)C(=O)C1CCN(Cc2sccc2C)CC1,30.3%
7,O=[N+]([O-])c1cc(S(=O)(=O)N2CCCC2)ccc1NN=C1CCCC1,27.5%
8,O=C(Nn1c(-c2ccc(Cl)cc2)nc2ccccc2c1=O)c1cccnc1Cl,8.85%
9,COc1ccc(NC(=S)NCC2CCN(c3ccc(OC)cc3)C2)cc1 (stereo not given),-116% (active)
10,O=C(N/N=C/c1ccc(O)cc1)/C(=C/c1ccc([N+](=O)[O-])cc1)NC(=O)c1ccccc1,-101% (active)
11,CCOc1ccc(NC(=S)N2CCC(N(C)CC3CCCO3)CC2)cc1 (stereo not given),0.566%
12,O=C(Cc1ccccc1)Nc1cccc(C(=O)N/N=C/c2ccco2)c1,-20.1%
13,COCCNC(=O)COc1ccc(C)c(C)c1,-16.6%
14,CC(NC(=O)C(=O)NN=C1CCC(C(C)(C)C)CC1)c1ccccc1 (stereo not given),-5.42%
15,COc1ccc(N2C(=O)CC(SC(C)C)C2=O)cc1 (stereo not given),36.9%
16,COc1ccc(-c2nc(-c3ccccc3)no2)c(OC)c1,-102% (active)
17,Cn1c(=O)c(Sc2ccc(Cl)cc2)c(O)c2ccccc21,-25.4%
18,CCOC(=O)c1nc(Nc2ccc(C(=O)OC)cc2)c2ccccc2n1,-9.55%
19,C=CCn1c(SCc2ccc(Cl)c(Cl)c2)nnc1C(CO)NC(=O)c1ccc(OC)cc1 (stereo not given),-102% (active)
20,Cc1ccc2nsnc2c1NC(=O)c1ccccc1[N+](=O)[O-],-1.05%
21,COc1ccnc(Oc2ccccc2)n1,-12.4%
22,CS(=O)(=O)c1sc2nc(-c3ccccc3)cc(-c3ccccc3)c2c1N,18.6%
23,C/C(CCC(=O)OC[C@H]1O[C@H](C#Cc2ccccc2)C=C[C@@H]1Oc1ccc(C)cc1)=N\OC[C@@H](O)[C@H]1O[C@@H]2OC(C)(C)O[C@@H]2[C@H]1O,49%
24,COc1ccc(Cl)cc1NC(=O)CNc1ccccc1F,-22.5%
25,Cc1nnnn1/C(=C\c1ccccc1)C(=O)OCC(=O)N1CC2(C)CC1CC(C)(C)C2 (stereo not given),23.1%
